Results from paper PMC5540273 (PLoS ONE, 2017).

Test system: DYRK1A
Conditions: concentration: 1 μM, replicates: in singlicate; n = 1
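Note: KINOMEscan kinase panel screen.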

For `O=C(Nc1n[nH]c2cc(-c3ccsc3)ccc12)C1CC1` [SB-732932], which “%Inh” value is on record?
The value was 0%.

How did the “%Inh” value turn out when `CN1c2ccc(-c3ccc(C(N)=O)cc3)cc2-c2[nH]ncc2S1(=O)=O` was run?
Its value is 34%.

`Cl.Cl.Cl.N#Cc1ccc(CCNc2nccc(-c3cccc(CN4CCNCC4)c3)n2)cc1` [GSK2137462] was tested. Which “%Inh” value did it give?
The value was 0%.

How did the “%Inh” value turn out when `Cn1cncc1C(=O)NC1CCN(c2ccnc(Nc3ccc(F)cc3)n2)C1` (stereo not drawn) [GSK1379717] was run?
Its value is 0%.

`CS(=O)(=O)CCNCc1nc(-c2ccc3ncnc(Nc4ccc5c(cnn5Cc5ccccc5)c4)c3c2)cs1.Cl.Cl` [GW569716] was tested. Which “%Inh” value did it give?
The value was 36%.

With `Cc1cnc(N)c(/C=C/c2cncc(C(=O)NCCc3ccc(Cl)cc3Cl)c2)c1.Cl` [GSK190937] as the compound, how does the “%Inh” value read?
The value was 8%.

With `CNCc1ccc2nc(NC(=O)c3ccc(C(C)(C)C)cc3)cn2c1` as the compound, how does the “%Inh” value read?
Its value is 35%.

For `CNc1cc(-c2ccc3c(N)n[nH]c3c2)nc(N)n1` [GSK2224810], which “%Inh” value is on record?
The value was 64%.

With `CNc1nc(-c2ccc3c(N)n[nH]c3c2)cc(N2C[C@@H](C(=O)Nc3ccccc3)CC[C@H]2C)n1` [GSK2298859] as the compound, how does the “%Inh” value read?
Its value is 15%.

With `COc1ccc(Nc2nccc(N3CCC(NC(=O)c4cc5ccccc5s4)C3)n2)cc1` (stereo not drawn) [GSK1379738] as the compound, how does the “%Inh” value read?
Its value is 15%.

Which “%Inh” value does the source give for `COc1ccc(CSc2nnc(-c3ccc4nccn4c3)o2)cc1C(F)(F)F` here?
The value was 41%.

Test system: DYRK1B
Conditions: concentration: 1 μM, replicates: in singlicate; n = 1

Which “%Inh” value does the source give for `COc1cc2ncnc(Nc3cccc(Br)c3)c2cc1OC.Cl` [GI230329] here?
The value was 0%.

How did the “%Inh” value turn out when `CS(=O)(=O)CCNCc1nc(-c2ccc3ncnc(Nc4ccc(OCc5ccccc5)c(Cl)c4)c3c2)cs1.Cl` [GW582764] was run?
The value was 0%.

Which “%Inh” value does the source give for `COc1ccc2cc(-c3nc(-c4ccccc4C(C)C)[nH]c3-c3ccncc3)ccc2c1` [SB-660566] here?
The value was 15%.

With `COc1ccc(Nc2nccc(N3CCC(NC(=O)C(C)c4ccc(Cl)cc4)CC3)n2)cc1` (stereo not drawn) [GSK1379812] as the compound, how does the “%Inh” value read?
Its value is 0%.

How did the “%Inh” value turn out when `Cc1ccccc1-c1cc(-c2c[nH]nc2-c2ccccn2)ccn1` [GW680061] was run?
Its value is 0%.

Which “%Inh” value does the source give for `CC[C@@H]1CO[C@H](C(=O)Nc2ccccc2)CN1c1cc(-c2ccc3c(N)n[nH]c3c2)nc(NC)n1` [GSK2376236] here?
Its value is 0%.

With `O=C1NC(=O)C(c2ccc(Cl)cc2)=C1Nc1cccc(Cl)c1` [SB-317651] as the compound, how does the “%Inh” value read?
The value was 52%.

`Cc1c(Cn2c3ccccc3n3c(=O)cc(N4CCOCC4)nc23)cccc1C(F)(F)F` [GSK2306394] was tested. Which “%Inh” value did it give?
Its value is 0%.

How did the “%Inh” value turn out when `Cc1ccc(NC(=O)Nc2ccccc2F)cc1-c1ccc(C(=O)Nc2ccncc2)cc1` [GSK1398477] was run?
Its value is 8%.

Which “%Inh” value does the source give for `O=c1cc(N2CCOCC2)nc2n(Cc3cccc(Cl)c3Cl)c3ccccc3n12` [GSK2299009] here?
The value was 15%.

For `CC(=O)c1c(C)c2cnc(Nc3ccn(C)n3)nc2n(C2CCCC2)c1=O`, which “%Inh” value is on record?
The value was 0%.

For `COc1cccc(CNC(=O)NC2CCN(c3ccnc(Nc4ccc(F)cc4)n3)C2)c1` (stereo not drawn) [GSK1379723], which “%Inh” value is on record?
Its value is 5%.

Which “%Inh” value does the source give for `CC(=O)c1c(C)c2cnc(Nc3ccc(N4CCNCC4)cn3)nc2n(C2CCCC2)c1=O` here?
Its value is 0%.

Which “%Inh” value does the source give for `COc1cccc(C2=C(Nc3cc(Cl)c(O)c(Cl)c3)C(=O)NC2=O)c1` [SB-390767] here?
The value was 0%.

For `Cc1ccccc1Cn1ccn2c(=O)cc(N3CCOCC3)nc12` [GSK2269905], which “%Inh” value is on record?
The value was 0%.

For `Fc1ccc(-c2nn3cccc(F)c3c2-c2ccncc2)cc1` [GW475620], which “%Inh” value is on record?
Its value is 0%.

How did the “%Inh” value turn out when `Cc1nccc(-c2c(-c3ccc(F)cc3)ncn2CCCN2CCOCC2)n1.Cl` [SB-282975] was run?
The value was 34%.

For `Cc1cccc2c(-c3ccncn3)c(-c3ccc(F)cc3)nn12` [GW515532], which “%Inh” value is on record?
Its value is 0%.

How did the “%Inh” value turn out when `COc1ccc(Nc2nccc(NCCNC(=O)Nc3cc(C)ccc3C)n2)cc1` [GSK1379899] was run?
Its value is 7%.

Which “%Inh” value does the source give for `Nc1nccc(-c2c(-c3ccc(F)cc3)ncn2C2CCN(Cc3ccccc3)CC2)n1` [SB-219980] here?
Its value is 0%.

With `Cc1ccc(NC(=O)Nc2ccc(Cl)c(C(F)(F)F)c2)cc1-c1ccc(C(=O)Nc2ccncc2)cc1` [GSK1398470] as the compound, how does the “%Inh” value read?
The value was 19%.

How did the “%Inh” value turn out when `O=c1cc(N2CCOCC2)nc2n(Cc3ccccc3F)ccn12` [GSK2297428] was run?
The value was 0%.

With `O=C(Nc1n[nH]c2nc(-c3ccco3)c(Br)cc12)C1CCN(Cc2ccccc2)C1.O=C(O)[C@H](O)[C@@H](O)C(=O)O` (stereo not drawn) [SB-742034] as the compound, how does the “%Inh” value read?
Its value is 0%.

`CCn1c(-c2c(N)noc2C)nc2cnccc21` [SB-737856] was tested. Which “%Inh” value did it give?
Its value is 0%.

How did the “%Inh” value turn out when `Cn1cnc2c(N)ncnc21` [SKF-97623] was run?
The value was 36%.
